The results in this text go back to PubChem BioAssay.

Values joined by “and” are separate entries in the source; they are usually repeats but may differ in a detail not shown here. Identical values can stand only once. Active and inactive are the calls of the source.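 Rule for the calls, unless noted: active = compounds whose cell count with miR-34 switched on is under 0.7 times the count with it off; inactive = the rest.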

Experiment [1] in a line: sensitizers of A549 cells to miR-34 induction, primary screen, imaging, A549 dox-inducible miR-34, nuclei and caspase counts (AID 1347080). The settings on record: A549 miR-34 inducible, Hoechst nuclei count, 48 h.
The nature of experiment [2]: survival rescue of mitochondrial mutant cells in low glucose, primary screen, MELAS cybrids, Rieske KO mouse fibroblasts, CellTiter-Glo (AID 1508586;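 active = mean z-score across replicates of 1.96 or higher in either the MELAS or the Rieske mutant cell line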;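 note: z relative to plate mean and SD of compound and empty wells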). A general note: Cellular ATP, detected with luciferase, serves as a proxy for viable cell number.
The target of experiment [3] is NAD(+) hydrolase SARM1 (Homo sapiens) (UniProt Q6SZW1). Nature of the experiment: SARM1 TIR NADase inhibitors, cell lysate, NAD-Glo luminescence (AID 1508614;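 active = compound whose remaining NAD level is above about 45 nM, limit read from the data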;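 note: higher remaining NAD means stronger inhibition of SARM1 NADase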). The settings on record: SAM-TIR HEK293T lysate NADase, at 1 µM, stronger effect = higher value.
Experiment [4] concerns the target Mitogen-activated protein kinase 7 (Homo sapiens) (UniProt Q13164). Nature of the experiment: ERK5 transactivation activators in reporter cells, primary screen, cell-based, HTS (AID 1508626;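 active = luciferase signal above three times the same-plate solvent-only control wells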;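 note: luciferase driven by Gal4-ERK5 fusion binding five Gal4 sites before minimal TATA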). The settings on record: HeLa Gal4-ERK5 transactivation, 18 h, at 5 µM, stronger effect = higher value.
The mark [5] stands for this setting: stronger effect = lower value, cell number ratio, induced over uninduced.
Setting [6] is: measured here: relative caspase fold change +Dox/-Dox.
Setting [7] is: measured here: total cells with miR-34 induction, stronger effect = lower value.
The mark [8] stands for this setting: measured here: total cells without miR-34 induction.
[9] abbreviates: MELAS cybrid survival, CellTiter-Glo 48 h, stronger effect = higher value.
Setting [10] is: Rieske KO mouse fibroblast survival, CellTiter-Glo 72 h.

Chain of Mitogen-activated protein kinase 7 (Homo sapiens) (Q13164 whole entry, looked up, the tested form may be a part): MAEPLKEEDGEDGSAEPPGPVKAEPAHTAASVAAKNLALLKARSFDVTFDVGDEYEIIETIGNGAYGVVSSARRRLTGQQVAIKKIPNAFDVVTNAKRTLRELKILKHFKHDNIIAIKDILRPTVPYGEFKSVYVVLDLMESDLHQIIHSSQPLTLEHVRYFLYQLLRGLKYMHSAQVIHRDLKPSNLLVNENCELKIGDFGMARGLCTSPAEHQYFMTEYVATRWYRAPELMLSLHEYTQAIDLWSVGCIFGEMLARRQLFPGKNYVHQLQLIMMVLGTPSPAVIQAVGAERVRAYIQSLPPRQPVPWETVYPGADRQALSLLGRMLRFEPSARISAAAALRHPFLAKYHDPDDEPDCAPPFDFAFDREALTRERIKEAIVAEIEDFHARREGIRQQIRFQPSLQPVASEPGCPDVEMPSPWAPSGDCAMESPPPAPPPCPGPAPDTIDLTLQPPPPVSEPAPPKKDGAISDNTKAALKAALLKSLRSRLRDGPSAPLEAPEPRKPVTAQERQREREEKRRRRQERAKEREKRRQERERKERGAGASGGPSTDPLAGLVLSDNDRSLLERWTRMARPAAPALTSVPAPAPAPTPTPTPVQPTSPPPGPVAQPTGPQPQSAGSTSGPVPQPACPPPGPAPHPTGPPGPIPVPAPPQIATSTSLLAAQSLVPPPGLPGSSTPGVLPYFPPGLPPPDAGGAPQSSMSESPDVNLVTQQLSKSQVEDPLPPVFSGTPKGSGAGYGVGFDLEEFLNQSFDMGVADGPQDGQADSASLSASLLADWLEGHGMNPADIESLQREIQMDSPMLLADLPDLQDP
Chain of NAD(+) hydrolase SARM1 (Homo sapiens) (Q6SZW1 whole entry, looked up, the tested form may be a part): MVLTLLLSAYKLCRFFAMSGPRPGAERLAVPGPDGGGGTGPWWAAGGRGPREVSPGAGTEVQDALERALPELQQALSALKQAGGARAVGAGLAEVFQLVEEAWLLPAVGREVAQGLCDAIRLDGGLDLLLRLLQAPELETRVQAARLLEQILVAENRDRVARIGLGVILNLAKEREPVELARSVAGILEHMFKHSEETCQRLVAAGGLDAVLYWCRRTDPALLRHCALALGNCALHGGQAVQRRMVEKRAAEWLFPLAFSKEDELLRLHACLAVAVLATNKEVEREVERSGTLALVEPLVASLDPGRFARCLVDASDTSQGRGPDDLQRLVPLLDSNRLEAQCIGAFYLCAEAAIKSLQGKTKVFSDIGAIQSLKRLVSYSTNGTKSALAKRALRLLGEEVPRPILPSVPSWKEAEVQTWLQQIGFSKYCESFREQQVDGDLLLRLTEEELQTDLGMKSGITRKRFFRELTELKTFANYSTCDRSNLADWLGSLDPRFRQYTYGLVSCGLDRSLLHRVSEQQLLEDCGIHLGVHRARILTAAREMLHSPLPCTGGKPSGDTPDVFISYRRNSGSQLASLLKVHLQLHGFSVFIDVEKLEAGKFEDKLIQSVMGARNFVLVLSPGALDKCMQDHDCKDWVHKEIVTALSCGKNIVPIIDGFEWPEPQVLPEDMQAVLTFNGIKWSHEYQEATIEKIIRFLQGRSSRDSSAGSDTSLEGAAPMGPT

Consider `Nc1cc(-c2ccncc2)c[nH]c1=O`, for which the fold change in experiment [1] (setting [5]) was 0.97 (inactive) and 0.958 (inactive); in experiment [1] (setting [6]), 0.721 and 1.08. For the same compound, the cell count in experiment [1] (setting [7]) is 9670 and 8610; in experiment [1] (setting [8]) it was 9980 and 8980. For the same compound, the z-score in experiment [2] (setting [9]) was -0.926 (inactive); in experiment [2] (setting [10]), -1.08. In addition, the remaining NAD in experiment [3] was 10 nM (inactive). The luciferase signal in experiment [4] is 104 AU (inactive).

For `CCn1cc(C(=O)O)c(=O)c2cnc(N3CCCC3)nc21`, the fold change in experiment [1] (setting [5]) is 0.925 (inactive); in experiment [1] (setting [6]) it was 1.02. Further, the values for the cell count in experiment [1] (setting [7]) and in experiment [1] (setting [8]) were 8260 and 8920, respectively. The z-score in experiment [2] (setting [9]) was -0.0207 (inactive); in experiment [2] (setting [10]), -0.983. Besides, the remaining NAD in experiment [3] is 10 nM (inactive). In addition, the luciferase signal in experiment [4] was 80 AU (inactive).

In the case of `OCC(O)CN1CCN(c2ccccc2)CC1` (stereo not drawn), the fold change was 0.91 (inactive) and 0.902 (inactive) and 0.934 (inactive) in experiment [1] (setting [5]); 1.09 and 0.695 and 0.504 in experiment [1] (setting [6]). The cell count was 7870 and 8950 and 8400 in experiment [1] (setting [7]); 8650 and 9930 and 8990 in experiment [1] (setting [8]). Further, the z-score in experiment [2] (setting [9]) is -0.14 (inactive) and -0.167 (inactive) and 0.182 (inactive); in experiment [2] (setting [10]), -0.169 and -0.218 and 0.0795. Also, in experiment [3], the remaining NAD was 10 nM (inactive). Also, the luciferase signal in experiment [4] was 48 AU (inactive).

Turning to `CCCCOC(=O)c1ccc(N)cc1`, the fold change was 0.764 (inactive) and 0.971 (inactive) in experiment [1] (setting [5]); 1.56 and 1.88 in experiment [1] (setting [6]). The cell count was 6730 and 8980 in experiment [1] (setting [7]); 8820 and 9260 in experiment [1] (setting [8]). The z-score is 0.902 (inactive) in experiment [2] (setting [9]) and -0.282 in experiment [2] (setting [10]). Also, the remaining NAD in experiment [3] is 10 nM (inactive). The luciferase signal in experiment [4] was 56 AU (inactive).

For the compound `NS(=O)(=O)c1cc2c(cc1Cl)NC(CSCc1ccccc1)=NS2(=O)=O`, the fold change was 0.856 (inactive) and 0.772 (inactive) in experiment [1] (setting [5]); 1.39 and 1.03 in experiment [1] (setting [6]). Also, the cell count in experiment [1] (setting [7]) was 8870 and 9840; in experiment [1] (setting [8]), 10400 and 12800. Also, the z-score is 0.425 (inactive) in experiment [2] (setting [9]) and -0.312 in experiment [2] (setting [10]). Also, the remaining NAD in experiment [3] was 10 nM (inactive). Also, in experiment [4], the luciferase signal was 88 AU (inactive).

As for `CC(=O)[C@@]1(O)CC[C@H]2[C@@H]3C[C@H](C)C4=CC(=O)C=C[C@]4(C)[C@@]3(F)[C@@H](O)C[C@@]21C`, the figures for the fold change in experiment [1] (setting [5]) and in experiment [1] (setting [6]) were 0.84 (inactive) and 1.39, respectively. The figures for the cell count in experiment [1] (setting [7]) and in experiment [1] (setting [8]) were 6290 and 7490, respectively. For the same compound, the z-score in experiment [2] (setting [9]) is -0.955 (inactive); in experiment [2] (setting [10]) it was 0.456. Moreover, in experiment [3], the remaining NAD is 10 nM (inactive). The luciferase signal in experiment [4] was 76 AU (inactive).

With `O=C(COc1ccc(Cl)cc1)N1CCN(Cc2ccc3c(c2)OCO3)CC1`, the values for the fold change in experiment [1] (setting [5]) and in experiment [1] (setting [6]) were 0.875 (inactive) and 1.39, respectively. Besides, the figures for the cell count in experiment [1] (setting [7]) and in experiment [1] (setting [8]) were 8260 and 9440, respectively. Also, the figures for the z-score in experiment [2] (setting [9]) and in experiment [2] (setting [10]) were 0.452 (inactive) and 0.138, respectively. Further, in experiment [3], the remaining NAD is 10 nM (inactive). In addition, in experiment [4], the luciferase signal was 84 AU (inactive).

For the compound `Cc1ccc2c(Cl)cc(Cl)c(O)c2n1`, the fold change is 0.915 (inactive) and 0.981 (inactive) in experiment [1] (setting [5]); 0.745 and 0.409 in experiment [1] (setting [6]). Moreover, the cell count in experiment [1] (setting [7]) is 9230 and 3330; in experiment [1] (setting [8]), 10100 and 3390. The z-score is -0.257 (inactive) in experiment [2] (setting [9]) and -0.123 in experiment [2] (setting [10]). The remaining NAD in experiment [3] is 10 nM (inactive). In addition, in experiment [4], the luciferase signal is 32 AU (inactive).

With `CCOc1ccc(Cc2nccc3cc(OCC)c(OCC)cc23)cc1OCC`, the fold change in experiment [1] (setting [5]) was 0.917 (inactive); in experiment [1] (setting [6]), 1.32. In addition, the cell count worked out at 5900 in experiment [1] (setting [7]) and 6440 in experiment [1] (setting [8]). In addition, the z-score in experiment [2] (setting [9]) is 0.91 (inactive); in experiment [2] (setting [10]) it was 1.27. In addition, in experiment [3], the remaining NAD is 10 nM (inactive). For the same compound, in experiment [4], the luciferase signal was 68 AU (inactive).

`CC(C(=O)O)c1ccc2c(c1)[nH]c1ccc(Cl)cc12` (stereo not drawn): the fold change in experiment [1] (setting [5]) is 0.887 (inactive) and 0.921 (inactive); in experiment [1] (setting [6]), 0.75 and 3.71. Further, the cell count is 8310 and 12000 in experiment [1] (setting [7]); 9370 and 13100 in experiment [1] (setting [8]). Moreover, the z-score in experiment [2] (setting [9]) was -0.267 (inactive) and -0.0777 (inactive); in experiment [2] (setting [10]) it was -0.169 and 0.447. In experiment [3], the remaining NAD is 10 nM (inactive). Also, the luciferase signal in experiment [4] is 16 AU (inactive).

`Nc1nc2c(c(=O)[nH]1)N(C=O)C(CNc1ccc(C(=O)N[C@@H](CCC(=O)O)C(=O)O)cc1)CN2` (stereo partly drawn): the fold change in experiment [1] (setting [5]) was 0.908 (inactive) and 0.841 (inactive); in experiment [1] (setting [6]) it was 0.756 and 0.824. Further, the cell count in experiment [1] (setting [7]) was 9140 and 10900; in experiment [1] (setting [8]), 10100 and 12900. For the same compound, the figures for the z-score in experiment [2] (setting [9]) and in experiment [2] (setting [10]) were -0.42 (inactive) and 0.152, respectively. The remaining NAD in experiment [3] is 10 nM (inactive). Further, in experiment [4], the luciferase signal is 72 AU (inactive).

In the case of `COc1cc(NS(=O)(=O)c2ccc(N)cc2)ncn1`, the fold change in experiment [1] (setting [5]) is 0.902 (inactive) and 0.903 (inactive); in experiment [1] (setting [6]), 1.06 and 3.99. Also, the cell count in experiment [1] (setting [7]) was 9390 and 12000; in experiment [1] (setting [8]) it was 10400 and 13300. Besides, the z-score is 0.538 (inactive) in experiment [2] (setting [9]) and 0.095 in experiment [2] (setting [10]). In addition, the remaining NAD in experiment [3] is 10 nM (inactive). Moreover, in experiment [4], the luciferase signal is 44 AU (inactive).

As for `CCN1CCCC(OC(=O)C(c2ccccc2)c2ccccc2)C1` (stereo not drawn), the fold change was 0.985 (inactive) and 0.905 (inactive) in experiment [1] (setting [5]); 0.865 and 4.46 in experiment [1] (setting [6]). The cell count in experiment [1] (setting [7]) is 9410 and 10800; in experiment [1] (setting [8]), 9550 and 11900. The results for the z-score in experiment [2] (setting [9]) and in experiment [2] (setting [10]) were 0.463 (inactive) and -0.154, respectively. For the same compound, in experiment [3], the remaining NAD was 10 nM (inactive). Moreover, the luciferase signal in experiment [4] is 64 AU (inactive).

In the case of `CCC(=O)c1c(O)cc(O)cc1O`, the fold change in experiment [1] (setting [5]) is 0.895 (inactive); in experiment [1] (setting [6]), 0.888. The values for the cell count in experiment [1] (setting [7]) and in experiment [1] (setting [8]) were 7860 and 8770, respectively. Also, the z-score is -0.229 (inactive) in experiment [2] (setting [9]) and -0.146 in experiment [2] (setting [10]). Besides, the remaining NAD in experiment [3] was 10 nM (inactive). Further, the luciferase signal in experiment [4] is 60 AU (inactive).

With `CC(C)N=C(N)/N=C(\N)Nc1ccc(Cl)cc1`, the fold change in experiment [1] (setting [5]) was 0.874 (inactive) and 0.829 (inactive); in experiment [1] (setting [6]) it was 0.463 and 3.03. The cell count is 7740 and 10800 in experiment [1] (setting [7]); 8860 and 13000 in experiment [1] (setting [8]). The values for the z-score in experiment [2] (setting [9]) and in experiment [2] (setting [10]) were -1.19 (inactive) and 0.61, respectively. Further, the remaining NAD in experiment [3] was 10 nM (inactive). Moreover, the luciferase signal in experiment [4] was 84 AU (inactive).

Take `CN1CCN(C(c2ccccc2)c2ccccc2)CC1`: the fold change in experiment [1] (setting [5]) was 0.854 (inactive) and 1.14 (inactive) and 0.917 (inactive); in experiment [1] (setting [6]), 1.3 and 0.825 and 1.5. In addition, the cell count was 8120 and 9280 and 11100 in experiment [1] (setting [7]); 9500 and 8140 and 12100 in experiment [1] (setting [8]). Also, the z-score in experiment [2] (setting [9]) was -0.157 (inactive) and 0.0064 (inactive); in experiment [2] (setting [10]), -0.181 and 0.467. In experiment [3], the remaining NAD was 10 nM (inactive). The luciferase signal in experiment [4] was 124 AU (inactive).
